Among the data in PubChem BioAssay (NCATS) are Potency values, retold here.

Molecules are shown by their SMILES. Inconclusive results are not listed. Activity calls are given as the source filed them. The call rests on the fitted dose curve; in most records, active means well fitted curve in the direction sought with a large enough effect; inconclusive means small, poorly fitted or top-dose-only effect, or another doubt; inactive means no such curve, though single readings can be large; an effect the other way counts as inactive or inconclusive.

Experiment [1] in a line: Quantitative High-Throughput drug screen in 47 multiple myeloma cell lines against the NCATS MIPE library collection: KMS26_JCRB cell viability assay (AID 1918975). Further: nearly all actives have a fitted effect of over 45% in size. In short, it runs like this:
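qHTS of the MIPE 4.0 collection: 500 myeloma cells/well, 48 h drug exposure at 37C in 5% CO2, then CellTiter-Glo for 5 min at room temperature before luminescence reading.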

Experiment [2] in a line: Quantitative High-Throughput drug screen in 47 multiple myeloma cell lines against the NCATS MIPE library collection: MMM1_PLB cell viability assay (AID 1918976). Further: nearly all actives have a fitted effect of over 35% in size. In short, it runs like this: (§1)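 Viability after 48 h drug exposure was measured as ATP-dependent luminescence. Cells, 500 per well, sat at 37 °C under 5% CO2; DMSO wells set 100%, media-only wells 0%.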
Experiment [3] can be described thus: Quantitative High-Throughput drug screen in 47 multiple myeloma cell lines against the NCATS MIPE library collection: MOLP8_DSMZ cell viability assay (AID 1918977). Further: nearly all actives have a fitted effect of over 45% in size. In short, it runs like this:
as §1

Experiment [4] can be described thus: Quantitative High-Throughput drug screen in 47 multiple myeloma cell lines against the NCATS MIPE library collection: NCIH929_DSMZ cell viability assay (AID 1918978). Further: nearly all actives have a fitted effect of over 35% in size. A digest of the protocol:
as §1

The nature of experiment [5]: Quantitative High-Throughput drug screen in 47 multiple myeloma cell lines against the NCATS MIPE library collection: OCIMY1_PLB cell viability assay (AID 1918979). Further: nearly all actives have a fitted effect of over 35% in size. In short, it runs like this:
as §1

Experiment [6] is described as follows: Quantitative High-Throughput drug screen in 47 multiple myeloma cell lines against the NCATS MIPE library collection: MM1S_ATCC cell viability assay (AID 1918980). Further: nearly all actives have a fitted effect of over 45% in size. In short, it runs like this:
as §1

Experiment [7] can be described thus: Quantitative High-Throughput drug screen in 47 multiple myeloma cell lines against the NCATS MIPE library collection: KMS28PE_JCRB cell viability assay (AID 1918983). Further: nearly all actives have a fitted effect of over 35% in size. In short, it runs like this: as §1
Experiment [8] is described as follows: Quantitative High-Throughput drug screen in 47 multiple myeloma cell lines against the NCATS MIPE library collection: L363_DSMZ cell viability assay (AID 1918984). Further: nearly all actives have a fitted effect of over 40% in size. A digest of the protocol:
as §1

The nature of experiment [9]: Quantitative High-Throughput drug screen in 47 multiple myeloma cell lines against the NCATS MIPE library collection: MM1R_ATCC cell viability assay (AID 1918981). Further: nearly all actives have a fitted effect of over 35% in size. In short, it runs like this: as §1
Experiment [10] is described as follows: Quantitative High-Throughput drug screen in 47 multiple myeloma cell lines against the NCATS MIPE library collection: LP1_DSMZ cell viability assay (AID 1918982). Further: nearly all actives have a fitted effect of over 35% in size. A digest of the protocol: as §1
Potency means the concentration at half of the fitted maximal effect.

As to `Cc1[nH]nc2ccc(-c3cncc(OC[C@@H](N)Cc4ccccc4)c3)cc12`, the Potency is 2640 nM (active) in experiment [1]; 2960 nM (active) in experiment [2]; 526 nM (active) in [3]; 1480 nM (active) in [4]; 6620 nM (active) in experiment [5]; 935 nM (active) in experiment [6]. Further, the values for the Potency in experiment [7] and in [8] were 4180 nM (active) and 935 nM (active), respectively.

As to `C[C@@]12O[C@@H](C[C@]1(O)CO)n1c3ccccc3c3c4c(c5c6ccccc6n2c5c31)CNC4=O`, the Potency in experiment [1] is 5900 nM (active); in [2], 3320 nM (active); in [3], 209 nM (active); in experiment [4], 469 nM (active); in experiment [6], 1050 nM (active); in experiment [9], 833 nM (active). Besides, the Potency is 5260 nM (active) in experiment [10] and 2090 nM (active) in experiment [7].

Consider `COC(=O)Nc1ccc(-c2nc(N3CCOCC3)c3cnn(C4CCN(Cc5cccnc5)CC4)c3n2)cc1`, for which the Potency was 2960 nM (active) in experiment [1]; 83.3 nM (active) in experiment [2]; 59 nM (active) in [3]; 74.3 nM (active) in experiment [4]; 4690 nM (active) in experiment [5]; 118 nM (active) in [6]. Further, the Potency in experiment [9] was 1480 nM (active). Further, the Potency entry in [8] is “inactive”.

As to `Cc1cc(CN2CCN(c3c(Br)cnc4nc(-c5ccc(N6CCN(C)CC6)cc5)[nH]c34)CC2)no1`, the Potency was 7430 nM (active) in experiment [1]; 23500 nM (active) in experiment [2]; 7430 nM (active) in [3]; 2350 nM (active) in experiment [4]; 5900 nM (active) in [6]; 13200 nM (active) in [9]. Besides, the Potency in [7] is 20900 nM (active).

For `C1=CCOCc2cc(ccc2OCCN2CCCC2)Nc2nccc(n2)-c2cccc(c2)OCC1`, the Potency was 4180 nM (active) in [1]; 3320 nM (active) in experiment [2]; 2090 nM (active) in [3]; 2350 nM (active) in experiment [4]; 5900 nM (active) in experiment [5]; 2640 nM (active) in [6]. For the same molecule, the Potency in [10] was 2640 nM (active); in [7], 3720 nM (active); in experiment [8], 743 nM (active).

As to `CC(C)(O)c1cc2nc(-c3cnc(N)nc3)nc(N3CCOCC3)c2s1`, the Potency in experiment [1] is 132 nM (active); in experiment [2] it was 46.9 nM (active); in [3] it was 29.6 nM (active); in [4], 14.8 nM (active); in experiment [6], 66.2 nM (active); in experiment [9] it was 66.2 nM (active). The Potency in experiment [10] was 13.2 nM (active); in experiment [7] it was 37.2 nM (active).

With `CC(NCc1ccc2c(c1)nc(NC(=O)c1ccc(-c3cn[nH]c3)s1)n2CC(C)(C)O)C(C)(C)C` (stereo not drawn), the Potency is 743 nM (active) in [1]; 118 nM (active) in [2]; 209 nM (active) in experiment [3]; 235 nM (active) in experiment [4]; 332 nM (active) in [6]; 469 nM (active) in [9]. Further, the Potency in [10] was 469 nM (active); in experiment [7], 469 nM (active); in experiment [8] it was 105 nM (active).

Turning to `CC(C)CC(=O)Nc1n[nH]c2c1CN(C(=O)C1CCN(C)CC1)C2(C)C`, the Potency in [1] is 3320 nM (active); in experiment [2] it was 4690 nM (active); in [3] it was 418 nM (active); in experiment [4], 743 nM (active); in experiment [5], 16600 nM (active); in experiment [6] it was 66.2 nM (active). Also, the Potency is 1180 nM (active) in experiment [7] and 833 nM (active) in [8].

For `CCOC(=O)C1=C(C)NC2=C(C(=O)CC(C)(C)C2)C1c1ccc(-c2ccccc2)cc1` (stereo not drawn), the Potency was 16600 nM (active) in experiment [1]; 23500 nM (active) in experiment [2]; 16600 nM (active) in experiment [3]; 20900 nM (active) in experiment [4]; 23500 nM (active) in [6].

Take `Nc1ncnc2c1c(-c1cnc3[nH]ccc3c1)nn2C1CCCC1`: the Potency in experiment [1] is 10500 nM (active); in experiment [2], 187 nM (active); in [3], 105 nM (active); in [4] it was 235 nM (active); in experiment [6], 2960 nM (active); in experiment [9], 2090 nM (active). Further, the Potency in [10] was 148 nM (active); in [7], 1870 nM (active); in experiment [8] it was 93.5 nM (active).

As to `OCc1ccc(-c2ccc(-c3ccc(CO)s3)o2)s1`, the Potency is 11800 nM (active) in experiment [1]; 3720 nM (active) in experiment [2]; 20900 nM (active) in [3]; 2640 nM (active) in [4]; 23500 nM (active) in experiment [5]; 6620 nM (active) in experiment [6]. In addition, the Potency was 3720 nM (active) in [9] and 29600 nM (active) in [7]. The Potency entry in experiment [8] is “inactive”.

On to `CNC(=O)c1c(F)cccc1Nc1nc(Nc2cc3c(cc2OC)CCN3C(=O)CN(C)C)nc2[nH]ccc12`, for which the Potency was 264 nM (active) in experiment [1]; 46.9 nM (active) in [2]; 7430 nM (active) in [3]; 83.3 nM (active) in [4]; 372 nM (active) in experiment [5]; 93.5 nM (active) in [9]. Moreover, the Potency was 16600 nM (active) in experiment [10] and 132 nM (active) in experiment [7]. Besides, the Potency result in [8] was “inactive”.

`Cc1ccc(C(N)=O)cc1Nc1nccc(-c2cn(C(C)C)c3cnccc23)n1`: the Potency is 10500 nM (active) in experiment [1]; 16600 nM (active) in experiment [2]; 4690 nM (active) in experiment [3]; 2960 nM (active) in [4]; 7430 nM (active) in [6]; 8330 nM (active) in [9]. Further, the Potency in experiment [10] is 8330 nM (active); in experiment [7] it was 13200 nM (active); in experiment [8], 2640 nM (active).

For `Cc1cc(Nc2cc(N3CCN(C)CC3)nc(Sc3ccc(NC(=O)C4CC4)cc3)n2)n[nH]1`, the Potency in experiment [1] was 14800 nM (active); in experiment [2], 10500 nM (active); in [3], 5900 nM (active); in experiment [4] it was 5900 nM (active); in experiment [6], 13200 nM (active); in experiment [9] it was 16600 nM (active). The Potency in experiment [7] is 11800 nM (active).
